Among the data in article PMC9911399, “Two distinct binding modes provide the RNA-binding protein RbFox with extraordinary sequence specificity” are binding signal values, retold here.

Changes are numbered by the printed parent chain; changes in the protein carry UniProt numbers. In all, about 16,000 sequences were measured (“ka relative to ugcaugu”: median about 0.096, highest 2% from about 0.35 on). Many of the other results were omitted from the sample, so the highest values are more common in it than they were.

First the molecules themselves.
T1: RBFOX1 RRM RbFoxmut (Fox-RRM*) (Homo sapiens, UniProt Q9NWB1 109-208, R118D;E147R;N151S;E152T)
T1 sequence: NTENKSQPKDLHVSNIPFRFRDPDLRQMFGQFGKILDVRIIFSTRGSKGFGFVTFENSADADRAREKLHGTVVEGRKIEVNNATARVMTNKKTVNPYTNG

B1: CUGGUGC (DNA:RNA)
RNA: GGGAGACCGGAAUUCAGAUUGUCCCUGGUGCUUAAAUCCCGUCGUAGCCACCA
DNA 1: CAATCTGAATTCCGGTCTCCC
DNA 2: TGGTGGCTACGACGGGATT
B2: CGGACCU (DNA:RNA)
RNA: B1 RNA with U26G, G28A, U29C, G30C, C31U
DNA 1: CAATCTGAATTCCGGTCTCCC
DNA 2: TGGTGGCTACGACGGGATT
B3: CGGAUAC (DNA:RNA)
RNA: B1 RNA with U26G, G28A, G30A
DNA 1: CAATCTGAATTCCGGTCTCCC
DNA 2: TGGTGGCTACGACGGGATT
B4: CUCGGCU (DNA:RNA)
RNA: B1 RNA with G27C, U29G, G30C, C31U
DNA 1: CAATCTGAATTCCGGTCTCCC
DNA 2: TGGTGGCTACGACGGGATT
B5: AGCGAAC (DNA:RNA)
RNA: B1 RNA with C25A, U26G, G27C, U29A, G30A
DNA 1: CAATCTGAATTCCGGTCTCCC
DNA 2: TGGTGGCTACGACGGGATT
B6: UCGAUAG (DNA:RNA)
RNA: B1 RNA with C25U, U26C, G28A, G30A, C31G
DNA 1: CAATCTGAATTCCGGTCTCCC
DNA 2: TGGTGGCTACGACGGGATT
B7: AGCAAGC (DNA:RNA)
RNA: B1 RNA with C25A, U26G, G27C, G28A, U29A
DNA 1: CAATCTGAATTCCGGTCTCCC
DNA 2: TGGTGGCTACGACGGGATT
B8: GGGGAAC (DNA:RNA)
RNA: B1 RNA with C25G, U26G, U29A, G30A
DNA 1: CAATCTGAATTCCGGTCTCCC
DNA 2: TGGTGGCTACGACGGGATT
B9: ACCGGCA (DNA:RNA)
RNA: B1 RNA with C25A, U26C, G27C, U29G, G30C, C31A
DNA 1: CAATCTGAATTCCGGTCTCCC
DNA 2: TGGTGGCTACGACGGGATT
B10: GGGGGCA (DNA:RNA)
RNA: B1 RNA with C25G, U26G, U29G, G30C, C31A
DNA 1: CAATCTGAATTCCGGTCTCCC
DNA 2: TGGTGGCTACGACGGGATT
B11: AUGUCGU (DNA:RNA)
RNA: B1 RNA with C25A, G28U, U29C, C31U
DNA 1: CAATCTGAATTCCGGTCTCCC
DNA 2: TGGTGGCTACGACGGGATT
B12: CGGCAUG (DNA:RNA)
RNA: B1 RNA with U26G, G28C, U29A, G30U, C31G
DNA 1: CAATCTGAATTCCGGTCTCCC
DNA 2: TGGTGGCTACGACGGGATT
B13: AGGCAUG (DNA:RNA)
RNA: B1 RNA with C25A, U26G, G28C, U29A, G30U, C31G
DNA 1: CAATCTGAATTCCGGTCTCCC
DNA 2: TGGTGGCTACGACGGGATT
B14: GGGCAUA (DNA:RNA)
RNA: B1 RNA with C25G, U26G, G28C, U29A, G30U, C31A
DNA 1: CAATCTGAATTCCGGTCTCCC
DNA 2: TGGTGGCTACGACGGGATT
B15: GGCAUUU (DNA:RNA)
RNA: B1 RNA with C25G, U26G, G27C, G28A, G30U, C31U
DNA 1: CAATCTGAATTCCGGTCTCCC
DNA 2: TGGTGGCTACGACGGGATT
B16: GGCAUGU (DNA:RNA)
RNA: B1 RNA with C25G, U26G, G27C, G28A, C31U
DNA 1: CAATCTGAATTCCGGTCTCCC
DNA 2: TGGTGGCTACGACGGGATT
B17: AGGCAUA (DNA:RNA)
RNA: B1 RNA with C25A, U26G, G28C, U29A, G30U, C31A
DNA 1: CAATCTGAATTCCGGTCTCCC
DNA 2: TGGTGGCTACGACGGGATT
B18: AGGCAUC (DNA:RNA)
RNA: B1 RNA with C25A, U26G, G28C, U29A, G30U
DNA 1: CAATCTGAATTCCGGTCTCCC
DNA 2: TGGTGGCTACGACGGGATT
B19: GGGCAUG (DNA:RNA)
RNA: B1 RNA with C25G, U26G, G28C, U29A, G30U, C31G
DNA 1: CAATCTGAATTCCGGTCTCCC
DNA 2: TGGTGGCTACGACGGGATT
B20: CGGCAUA (DNA:RNA)
RNA: B1 RNA with U26G, G28C, U29A, G30U, C31A
DNA 1: CAATCTGAATTCCGGTCTCCC
DNA 2: TGGTGGCTACGACGGGATT
B21: UCCCUCG (DNA:RNA)
RNA: B1 RNA with C25U, U26C, G27C, G28C, G30C, C31G
DNA 1: CAATCTGAATTCCGGTCTCCC
DNA 2: TGGTGGCTACGACGGGATT
B22: CAACAUU (DNA:RNA)
RNA: B1 RNA with U26A, G27A, G28C, U29A, G30U, C31U
DNA 1: CAATCTGAATTCCGGTCTCCC
DNA 2: TGGTGGCTACGACGGGATT
B23: UUGUUCU (DNA:RNA)
RNA: B1 RNA with C25U, G28U, G30C, C31U
DNA 1: CAATCTGAATTCCGGTCTCCC
DNA 2: TGGTGGCTACGACGGGATT
B24: AGUGUUG (DNA:RNA)
RNA: B1 RNA with C25A, U26G, G27U, G30U, C31G
DNA 1: CAATCTGAATTCCGGTCTCCC
DNA 2: TGGTGGCTACGACGGGATT
B25: AGUCACC (DNA:RNA)
RNA: B1 RNA with C25A, U26G, G27U, G28C, U29A, G30C
DNA 1: CAATCTGAATTCCGGTCTCCC
DNA 2: TGGTGGCTACGACGGGATT
B26: UGUACCC (DNA:RNA)
RNA: B1 RNA with C25U, U26G, G27U, G28A, U29C, G30C
DNA 1: CAATCTGAATTCCGGTCTCCC
DNA 2: TGGTGGCTACGACGGGATT
B27: GCAGACU (DNA:RNA)
RNA: B1 RNA with C25G, U26C, G27A, U29A, G30C, C31U
DNA 1: CAATCTGAATTCCGGTCTCCC
DNA 2: TGGTGGCTACGACGGGATT
B28: GGUAUUA (DNA:RNA)
RNA: B1 RNA with C25G, U26G, G27U, G28A, G30U, C31A
DNA 1: CAATCTGAATTCCGGTCTCCC
DNA 2: TGGTGGCTACGACGGGATT
B29: GUCGGUA (DNA:RNA)
RNA: B1 RNA with C25G, G27C, U29G, G30U, C31A
DNA 1: CAATCTGAATTCCGGTCTCCC
DNA 2: TGGTGGCTACGACGGGATT
B30: ACGUCCC (DNA:RNA)
RNA: B1 RNA with C25A, U26C, G28U, U29C, G30C
DNA 1: CAATCTGAATTCCGGTCTCCC
DNA 2: TGGTGGCTACGACGGGATT
B31: ACGUAUG (DNA:RNA)
RNA: B1 RNA with C25A, U26C, G28U, U29A, G30U, C31G
DNA 1: CAATCTGAATTCCGGTCTCCC
DNA 2: TGGTGGCTACGACGGGATT
B32: CGGUCGU (DNA:RNA)
RNA: B1 RNA with U26G, G28U, U29C, C31U
DNA 1: CAATCTGAATTCCGGTCTCCC
DNA 2: TGGTGGCTACGACGGGATT
B33: CCCAGUA (DNA:RNA)
RNA: B1 RNA with U26C, G27C, G28A, U29G, G30U, C31A
DNA 1: CAATCTGAATTCCGGTCTCCC
DNA 2: TGGTGGCTACGACGGGATT
B34: GGUCCGU (DNA:RNA)
RNA: B1 RNA with C25G, U26G, G27U, G28C, U29C, C31U
DNA 1: CAATCTGAATTCCGGTCTCCC
DNA 2: TGGTGGCTACGACGGGATT
B35: GGUAUGU (DNA:RNA)
RNA: B1 RNA with C25G, U26G, G27U, G28A, C31U
DNA 1: CAATCTGAATTCCGGTCTCCC
DNA 2: TGGTGGCTACGACGGGATT
B36: AGUAUGU (DNA:RNA)
RNA: B1 RNA with C25A, U26G, G27U, G28A, C31U
DNA 1: CAATCTGAATTCCGGTCTCCC
DNA 2: TGGTGGCTACGACGGGATT
B37: GGUAUUG (DNA:RNA)
RNA: B1 RNA with C25G, U26G, G27U, G28A, G30U, C31G
DNA 1: CAATCTGAATTCCGGTCTCCC
DNA 2: TGGTGGCTACGACGGGATT
B38: ACGUAGC (DNA:RNA)
RNA: B1 RNA with C25A, U26C, G28U, U29A
DNA 1: CAATCTGAATTCCGGTCTCCC
DNA 2: TGGTGGCTACGACGGGATT
B39: CAGUAUG (DNA:RNA)
RNA: B1 RNA with U26A, G28U, U29A, G30U, C31G
DNA 1: CAATCTGAATTCCGGTCTCCC
DNA 2: TGGTGGCTACGACGGGATT

This test addresses T1, RBFOX1 RRM RbFoxmut (Fox-RRM*). The test can be described thus: EMSA; HiTS-Eq, 1 nM pool, 10 min; buffer printed only for the single-RNA assays: 10 mM Tris pH 7.5, 150 mM NaCl, 3.4 mM EDTA, 0.001% NP-40, 30 C. To be noted: tags: His6 N-terminal (pET28a); label: 5' 32P. The gist of the method: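 Purified RbFox RRM, wild type or mutant, was incubated for 10 min in 50 µL with 1 nM of a 5′-radiolabelled RNA pool carrying 7 randomized nucleotides, whose flanks were annealed to DNA oligonucleotides, over a series of increasing protein concentrations. Unbound RNA was resolved on 8% native PAGE, cut out, reverse-transcribed, barcoded by PCR and sequenced on an Illumina HiSeq 2500. Relative association constants were derived from changes in read counts for each RNA species versus the control reaction and normalised to the cognate motif.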
Turning to B1, the binding signal was 0.0874 KA relative to UGCAUGU.

As for B2, the binding signal is 0.0739 KA relative to UGCAUGU.

Consider B3, for which the binding signal is 0.0884 KA relative to UGCAUGU.

As to B4, the binding signal was 0.0859 KA relative to UGCAUGU.

With B5, the binding signal was 0.0784 KA relative to UGCAUGU.

In the case of B6, the binding signal was 0.1 KA relative to UGCAUGU.

On to B7, for which the binding signal is 0.0622 KA relative to UGCAUGU.

Consider B8, for which the binding signal is 0.0664 KA relative to UGCAUGU.

With B9, the binding signal is 0.1 KA relative to UGCAUGU.

Turning to B10, the binding signal is 0.128 KA relative to UGCAUGU.

As for B11, the binding signal is 0.137 KA relative to UGCAUGU.

On to B12, for which the binding signal is 0.998 KA relative to UGCAUGU.

Regarding B13, the binding signal is 0.799 KA relative to UGCAUGU.

Regarding B14, the binding signal was 0.134 KA relative to UGCAUGU.

In the case of B15, the binding signal is 0.0782 KA relative to UGCAUGU.

Consider B16, for which the binding signal is 0.834 KA relative to UGCAUGU.

For the molecule B17, the binding signal was 0.11 KA relative to UGCAUGU.

As to B18, the binding signal was 0.222 KA relative to UGCAUGU.

Turning to B19, the binding signal is 1.23 KA relative to UGCAUGU.

Take B20: the binding signal is 0.108 KA relative to UGCAUGU.

Turning to B21, the binding signal was 0.133 KA relative to UGCAUGU.

For B22, the binding signal is 0.0738 KA relative to UGCAUGU.

In the case of B23, the binding signal is 0.113 KA relative to UGCAUGU.

B24: the binding signal is 0.186 KA relative to UGCAUGU.

Consider B25, for which the binding signal was 0.0525 KA relative to UGCAUGU.

For the molecule B26, the binding signal was 0.0834 KA relative to UGCAUGU.

For the molecule B27, the binding signal is 0.0704 KA relative to UGCAUGU.

As to B28, the binding signal was 0.107 KA relative to UGCAUGU.

On to B29, for which the binding signal was 0.2 KA relative to UGCAUGU.

For B30, the binding signal is 0.056 KA relative to UGCAUGU.

B31: the binding signal is 0.385 KA relative to UGCAUGU.

Regarding B32, the binding signal is 0.104 KA relative to UGCAUGU.

Regarding B33, the binding signal was 0.116 KA relative to UGCAUGU.

Consider B34, for which the binding signal was 0.136 KA relative to UGCAUGU.

Turning to B35, the binding signal is 0.662 KA relative to UGCAUGU.

Consider B36, for which the binding signal is 0.351 KA relative to UGCAUGU.

For the molecule B37, the binding signal was 0.466 KA relative to UGCAUGU.

As to B38, the binding signal is 0.122 KA relative to UGCAUGU.

For B39, the binding signal is 0.566 KA relative to UGCAUGU.
